Assay results taken from the supplement of paper PMC6555819.

Columns and labels:
Experiment in all cases: PBM binding z-score (relative to random genomic background probes); higher = stronger binding; sequences stand for … in GC…GCGATTGACAGCGTAGAATGAAGG
[1] = system: FXR:RXRa (NR concentration 270 nM, RXRa partner concentration 90 nM)
Method in brief: (§1)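 Scanned fluorescence from custom Agilent 4×180K protein-binding microarrays was regression-normalized. Binding z-scores use random background probes as reference. Ligand-free nuclear receptor dimers were incubated on the arrays for 1 h and detected with antibodies against each partner (one per run).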

[2] = system: LXRa:RXRa (NR concentration 270 nM, RXRa partner concentration 90 nM)
Method in brief: as §1

[3] = system: LXRa homodimer (NR concentration 270 nM)
Method in brief: as §1

[4] = system: LXRb:RXRa (NR concentration 270 nM, RXRa partner concentration 90 nM)
Method in brief: as §1

[5] = system: LXRb homodimer (NR concentration 270 nM)
Method in brief: as §1

[6] = system: PPARa:RXRa (NR concentration 270 nM, RXRa partner concentration 90 nM)
Method in brief: as §1

[7] = system: PPARg:RXRa (NR concentration 180 nM, RXRa partner concentration 90 nM)
Method in brief: as §1

[8] = system: PPARg:RXRa 270nM:90nM, anti-RXR (NR concentration 270 nM, RXRa partner concentration 90 nM)
Method in brief: as §1

[9] = system: PPARg:RXRa 30nM:10nM, anti-RXR (NR concentration 30 nM, RXRa partner concentration 10 nM)
Method in brief: as §1

[10] = system: PPARg:RXRa 90nM:30nM, anti-RXR (NR concentration 90 nM, RXRa partner concentration 30 nM)
Method in brief: as §1

[11] = system: PPARg:RXRa DBDmut IVT, anti-RXR (DBD mutation: RXRa K156A/R161A, NR concentration 270 nM, RXRa partner concentration 90 nM)
Method in brief: as §1

[12] = system: PPARg:RXRa IVT, anti-PPARg (NR concentration 270 nM, RXRa partner concentration 90 nM)
Method in brief: as §1

[13] = system: PPARg DBDmut:RXRa IVT, anti-PPARg (DBD mutation: PPARg1 K132A/R137A, NR concentration 270 nM, RXRa partner concentration 90 nM)
Method in brief: as §1

[14] = system: PPARg DBDmut IVT, anti-PPARg (DBD mutation: PPARg1 K132A/R137A, NR concentration 270 nM)
Method in brief: as §1

[15] = system: PPARg homodimer (NR concentration 180 nM)
Method in brief: as §1

[16] = system: PXR:RXRa (NR concentration 270 nM, RXRa partner concentration 90 nM)
Method in brief: as §1

[17] = system: PXR homodimer (NR concentration 270 nM)
Method in brief: as §1

[18] = system: RARa:RXR (NR concentration 270 nM, RXRa partner concentration 90 nM)
Method in brief: as §1

[19] = system: RARa homodimer (NR concentration 270 nM)
Method in brief: as §1

[20] = system: RARb:RXRa (NR concentration 270 nM, RXRa partner concentration 90 nM)
Method in brief: as §1

Sequence	PBM binding z-score [1]	PBM binding z-score [2]	PBM binding z-score [3]	PBM binding z-score [4]	PBM binding z-score [5]	PBM binding z-score [6]	PBM binding z-score [7]	PBM binding z-score [8]	PBM binding z-score [9]	PBM binding z-score [10]	PBM binding z-score [11]	PBM binding z-score [12]	PBM binding z-score [13]	PBM binding z-score [14]	PBM binding z-score [15]	PBM binding z-score [16]	PBM binding z-score [17]	PBM binding z-score [18]	PBM binding z-score [19]	PBM binding z-score [20]
TCATATAGGTAAGAGGTGAAAGTCGGTGTGGTAA	1.83	1.71	0.368	1.64	-0.0245	4.31	7.08	7.24	6.37	7.94	4.67	4.43	1.44	0.671	1.73	1.31	0.509	2	1.54	1.44
CATACTGGGCCATTCAGAGGTCATTGATCATATG	3.03	4.44	6.31	3.86	0.861	3.77	2.37	3.13	1.18	2.26	3.86	3.89	1.19	0.509	2.57	4.82	2.58	4.36	0.758	3.14
ATCTCTAGGTATCCAAGTTCAGTGAATGCCGAAC	0.313	0.879	2	0.57	0.976	0.511	0.0341	0.21	0.21	0.503	0.377	0.859	0.495	0.766	1.01	1.5	1.56	0.618	0.883	0.966
TAGCCTAGGTCATTGAGGGGCCAGTATAGAAAGC	4.54	3.48	0.272	2.84	1.08	3.67	2.08	2.48	0.353	1.49	1.9	2.84	0.198	0.125	2.84	2.36	-0.0238	3.39	-0.506	3.93
ATGGAAAGGTCGAAGGTGAGTATACCCACCCGAA	4.22	3.27	0.0491	2.82	0.401	4.71	4.84	5.14	2.3	4.32	-0.138	2.06	1.21	0.517	1.61	2.99	0.649	4.14	0.905	3.78
TAGCCTAGGTCATTCAAGGGCCAGTATAGAAAGC	4.72	3.99	0.681	2.5	0.527	3.79	1.97	2.25	0.523	1.88	1.4	2.93	0.0741	0.0632	1.31	2.5	0.325	2.93	0.561	3.9
GCTTACGGGTCAAAGGTTATCGCATGAATAGAAT	7.98	5.85	0.561	5.81	0.413	6.94	11.7	9.26	8.55	10.3	5.17	6.06	0.968	0.942	2.75	6.19	0.364	8.16	0.571	4.76
